Data taken from publication PMC5540273 (PLoS ONE, 2017).

system: T1, ERK4; details: concentration: 1 μM,replicates: in singlicate; n = 1
T1 construct: gene MAPK4
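Note: KINOMEscan kinase panel screen.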

Row | SMILES | %Inh
1 | Cl.Cl.NC[C@H](Cc1ccc(C(F)(F)F)cc1)NC(=O)c1cc(Br)c(-c2ccnc3[nH]ccc23)s1 [GSK1487252] | 23%
2 | Nc1nc(Nc2ccccc2)cc(-c2ccc3c(N)n[nH]c3c2)n1 [GSK2225749] | 0%
3 | CC(C)Nc1cc(-c2ccc3c(N)n[nH]c3c2)nc(N)n1 [GSK2221681] | 0%
4 | CC(C)N1C(=O)Cc2cc(Nc3ncc(C(F)(F)F)c(NCc4cccc(S(C)(=O)=O)c4)n3)ccc21 | 4%
5 | Cl.Cl.NC[C@H](CC1CCCCC1)NC(=O)c1cc(Br)c(-c2ccnc3[nH]ccc23)s1 [GSK1581427] | 1%
6 | CN(C)CC(O)COc1ccc(Nc2nccc(-c3cnn4nc(N5CCOCC5)ccc34)n2)cc1 (stereo not drawn) [GW767488] | 6%
7 | CCN(CC)CCOc1ccc(Nc2ncc3cc(-c4c(Cl)cccc4Cl)c(=O)n(C)c3n2)cc1 [SB-601273] | 76%
8 | Cc1n[nH]c2ccc(-c3cc(OC[C@@H](N)Cc4ccccc4)cnc3-c3ccoc3)cc12.O=C(O)C(F)(F)F.O=C(O)C(F)(F)F [GSK507358] | 0%
9 | Cc1occc1-c1nc(N)c(OC[C@@H](N)Cc2c[nH]c3ccccc23)cc1-c1cc2c(C)n[nH]c2cn1 [GSK1660450] | 0%
10 | C[C@@H]1CCN(C(=O)CC#N)C[C@@H]1N(C)c1ncnc2[nH]ccc12 | 7%
11 | Cl.Oc1cc(-c2nc(-c3ccccc3)[nH]c2-c2ccncc2)ccc1Cl [SB-386023] | 10%
12 | O=C(NCCCN1CCOC1=O)c1cnc(NCc2cc(Cl)ccc2Cl)nc1NC1CCCC1 | 4%
13 | Cc1cc(C(=O)Nc2ccc(Oc3ccc4nc(NC(=O)C5CC5)cn4n3)cc2)nn1-c1ccccc1 | 18%
14 | Cl.Cl.Nc1nc(-c2ccc3c(N)n[nH]c3c2)cc(N2CCCC(NC(=O)c3ccccc3)C2)n1 (stereo not drawn) [GSK2286775] | 28%
15 | CCN(CC)CCCCNc1ncc2cc(-c3c(Cl)cccc3Cl)c(NC(=O)NC(C)(C)C)nc2n1 | 9%
16 | Cc1ccc2c(-c3ccncc3)c(-c3ccc(F)cc3)nn2c1.Cl [GW461484] | 0%
17 | COc1ccc(C[C@@H](CN)NC(=O)c2cc(Br)c(-c3ccnc4[nH]ccc34)s2)cc1.Cl.Cl [GSK1389063] | 18%
18 | O=C(NCCNc1ccnc(NCc2ccc(F)cc2)n1)c1cc2ccccc2s1 [GSK1379944] | 13%
19 | CN(C)CCOc1ccc(-c2cc(-c3c[nH]nc3-c3ccccn3)ccn2)cc1 [GW835314] | 0%
20 | CNC(=O)c1ccccc1Sc1ccc2c(/C=C/c3ccccn3)n[nH]c2c1 | 0%
21 | NC(=O)c1cc(-c2ccccc2)cc2c(C3CCNCC3)c[nH]c12 [GSK301362] | 21%
22 | CCn1c(-c2nonc2N)nc2c(C#CC(C)(C)O)nc(OCCN)cc21.Cl.Cl [GSK902056] | 5%
23 | C[C@H]1Oc2cc(cnc2N)-c2c(nn(C)c2C#N)CN(C)C(=O)c2ccc(F)cc21 | 0%
24 | C[C@@H](Oc1cc(-c2cnn(C3CCNCC3)c2)cnc1N)c1c(Cl)ccc(F)c1Cl | 15%
25 | C=CC(=O)Nc1cc2c(Nc3ccc(F)c(Cl)c3)ncnc2cc1OCCCN1CCOCC1 [GW781483] | 0%
26 | Cc1ccc(-n2nc(C(C)(C)C)cc2NC(=O)Nc2ccc(OCCN3CCOCC3)c3ccccc23)cc1 [GW839464] | 3%
27 | Cc1cc2cn[nH]c2cc1-c1cccc2c(N)c(C(N)=O)nnc12 | 0%
